High-throughput results from PubChem BioAssay.
Pf Dd2 growth: blocks in vitro growth of P. falciparum Dd2; 120,000 tested, 4.3% active; AID 1347417; P. falciparum Dd2 growth, SYBR Green, 72 h; Potency, µM (top dose mostly 28.9 µM), for the others: top-dose activity, negative = inhibition, most hits filed as inhibitors; active = well fitted inhibition curve with a large enough effect;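 also: plate controls were DMSO vehicle for no effect and reference drug for full effect; nearly all actives have a fitted effect of over 65% in size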
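Readout: SYBR Green fluorescence, 485 nm excitation, 535 nm emission, after ~16 h lysis at 37C. Before that, Dd2-infected red cells (2.5% hematocrit) grew 72 h with compound, 29 uM top final concentration.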
The depositor's hits bear a star; i = inactive; [ ] = another dose, or the depositor's remark. Many of the other results were omitted from the sample, so hits are more common in it than they were. Potency is read from the fitted curve at half-maximal effect.

SMILES	Pf Dd2 growth
O=C(Cn1c(=O)n(Cc2nc(-c3ccccc3)no2)c(=O)c2cc3c(cc21)OCO3)Nc1ccc(Cl)cc1	10µM*
COC[C@@H]1CN(S(=O)(=O)c2cccnc2)C[C@H]1c1ccncc1	5.2%
COc1ccc(CNC(=O)CN2C(=O)NC3(CCOCC3)C2=O)cc1	36.1%
Cc1ccc(CNC(=O)c2cc3cn(C(C)C)cc3s2)o1	i
Cc1c(C)n(Cc2ccccc2)c2ccc(C(=O)NCc3ccccc3F)cc12	-11.1%
CC(C)c1cc(C(=O)N2CCCC(c3ccccc3)(c3ccccc3)C2)n(C)n1	3.16µM*
CCCCN1C(=O)c2[nH]nc(-c3ccccc3O)c2C1c1ccc(C(C)(C)C)cc1 (stereo not drawn)	2.82µM*
CCc1ccc(C(=O)c2cnc3ccc(F)cc3c2S(=O)(=O)c2ccccc2)cc1	11.2µM*
COc1ccc(C(=O)N2CCc3nc(C)nc(-c4ccc(OC)cc4)c3C2)cc1	-9.1%
COCC(=O)N1CCC2(CC1)OC(=O)N(Cc1cccnc1)C2(C)c1ccccc1 (stereo not drawn)	-1.8%[44.1 µM]
COc1ccc(-c2cc(C(=O)Oc3ccc(C)cc3)c3cc(C)ccc3n2)cc1	i
Fc1ccc(-c2ccc(CNCCSc3nnnn3-c3ccccc3)o2)cc1Cl	46.0%
CC1=C[C@@H](CNC(=O)C(C)(C)C)[C@H](C(C)C)C[C@H]1CC(=O)N1CCN(c2ccccn2)CC1	-5.6%
CC1CCN(C(=O)CSc2nc3c([nH]c4ccccc43)c(=O)n2-c2ccccc2)CC1	29.4%
COc1ccc(Nc2nc(-c3c(C)noc3C)cc3cc(CO)oc23)cc1OC	7.94µM*
CCOCCCNC(=O)N1CC(Oc2ccc(-c3nc(C)no3)cc2)C1	52.4%[5.79 µM]
CC(=O)Nc1ccc(NC(=O)c2ccc3c(c2)CCN3S(=O)(=O)c2ccc(C)cc2)cc1	18.9%
CN(CCc1ccccn1)[C@H]1[C@@H]2OC[C@@H](O2)[C@@H](N(CC2CC2)CC2CC2)[C@@H]1O	i
CN1C(=O)CS(=O)(=O)C12CCN(C(=O)c1ccccc1F)CC2	23.5%
O=C(CC1COCCN1)NCc1ccc(N2CCCC2=O)cc1 (stereo not drawn)	19.7%
COc1ccc(C(=O)Nc2ccc(-c3noc([C@@H]4CCCN4Cc4ccccc4C)n3)cn2)cc1	-19.8%
Cc1nc(C)c(C(=O)N2CCC3(CC2)CN(c2ncccn2)CC3CO)s1 (stereo not drawn)	-17.0%
CCN(CC)c1cc(C)c2cc(NC(=O)c3cccc(OC)c3OC)ccc2n1	-27.1%
O=C(NCc1ccccn1)C1CCN(c2nccc(-c3cccnc3)n2)CC1	-13.4%
C[C@@H]1CN(C(=O)c2cnc3sccn3c2=O)C[C@@]1(O)C1CCC1	-1.8%
SMILES	Pf Dd2 growth
Cc1sc2c(c1C)c(=O)n(-c1ccc(Cl)cc1)c(=O)n2Cc1cc(=O)n2ccccc2n1	i
CCCCN(CCCC)CCNC(=O)c1cn(CC)c2ccc(S(=O)(=O)N3CCc4ccccc4C3)cc2c1=O	-25.1%
Cc1[nH]cnc1-c1nccn1-c1ccc(CCC(=O)NC2CC2)cc1	-15.7%
COc1cc(CN2CCc3nc(N4CCN(C)CC4)[nH]c(=O)c3CC2)cc(OC)c1	i[5.79 µM]
CCOC(=O)c1ccc(OCC2c3cc(OC)c(OC)cc3CCN2C(=O)Cc2ccc(F)cc2)cc1 (stereo not drawn)	10µM*
CC(C)OCCCN1C(=O)c2[nH]nc(-c3ccccc3O)c2C1c1ccccc1F (stereo not drawn)	11.2µM*
C[C@@H]1CN(C(=O)c2cc(S(N)(=O)=O)ccc2F)CC[C@]1(C)O	-5.2%
CC(=O)Nc1ccc(NC(=O)C2CCN(c3cnccn3)CC2)cc1	i
CCC(=O)N1CCC(Oc2ccc(C(=O)N3CCOCC3)cn2)CC1	41.4%
CCc1cccc(C)c1NC(=O)C1CCN(S(=O)(=O)c2cccc3nonc23)CC1	14.1%
Cc1ccc2oc([C@H]3CCN(Cc4ccc(C(=O)O)cc4)C3)nc2c1	i
Cc1cnc(CC2CCN(S(=O)(=O)c3cn(C)cn3)C2)n1C(C)C (stereo not drawn)	-12.2%
CCNC(=O)c1ccc(CC2CCN(C(C)=O)CC2)cc1	-28.5%
COc1ccc(N2CCN(C(=O)CSc3n[nH]c(-c4ccccc4Cl)n3)CC2)cc1	-5.4%
O=C(NCc1ccccc1)c1ccc(-c2cccc3c2CCNC3)o1	11.2µM*
O=C(NCc1ccc2c(c1)OCO2)c1ccc2c(c1)N(Cc1c(F)cccc1Cl)C(=O)c1ccccc1S2	7.08µM*
CN(C)C(=O)c1nc(-c2ccc(S(C)(=O)=O)cc2)c2cnccn12	-2.7%
COc1cccc(Nc2ncc(-c3c(C)noc3C)c3c2OCC3)c1	4.9%[44.1 µM]
COc1ccc(Cl)cc1-c1ccc2c(c1)C(=O)N1CCN(C(=O)c3ccccc3)C[C@@H]1C(=O)N2	i
CCCN1CCN(c2cc3c(cc2F)c(=O)c(S(=O)(=O)c2ccc(CC)cc2)cn3CC)CC1	10µM*
CCCCc1nn(CC(=O)NCc2c(C)noc2C)c(=O)n1-c1ccccc1	-13.3%
COCCOC1CCN(C(=O)Cc2ccccc2)CC1	21.3%
CCc1nnc2ccc(NCc3ccc(F)cc3)nn12	7.08µM*
Cc1nnc2n1CCC(NC(=O)c1ccc(=O)[nH]c1)CC2 (stereo not drawn)	i
O=C1c2c(nc(CN3CCCC(CO)C3)n2Cc2ccccc2)NCCN1CCOc1ccccc1 (stereo not drawn)	-8.9%
Clc1ccccc1-c1nc(Nc2ccccc2)nc2ccc(Br)cc12	-17.4%
